Laboratory results reported in PubChem BioAssay (NCI).
Compounds without any hit were thinned out: in the full panel of roughly 83,000, 20% have a hit.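 How to read the values: 0–100, growth inhibition (40 = 60% inhibited); 0, no net growth; -100 to 0, cell death (-40 = 40% of starting cells died; -100 = all dead).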 Unmarked numbers belong to inactive results. Active and inactive are the calls of the source. How the source made its calls: active means growth percent below 10; inactive means the rest.

Key:
Assay in all cases: NCI-60 one-dose screen, 48 h (100 = growth as untreated, 0 = no growth, -100 = all killed)
Conditions in all cases: 10 µM unless noted
DU-145 prostate = test system: DU-145 prostate
K-562 leukemia = test system: K-562 leukemia
MALME-3M melanoma = test system: MALME-3M melanoma
MDA-MB-231 breast = test system: MDA-MB-231 breast
RXF 393 renal = test system: RXF 393 renal
SF-268 CNS = test system: SF-268 CNS
SF-295 CNS = test system: SF-295 CNS
SF-539 CNS = test system: SF-539 CNS
UACC-257 melanoma = test system: UACC-257 melanoma
M14 melanoma = test system: M14 melanoma
HCT-15 colon = test system: HCT-15 colon
HT29 colon = test system: HT29 colon
SNB-75 CNS = test system: SNB-75 CNS
SNB-19 CNS = test system: SNB-19 CNS
U251 CNS = test system: U251 CNS
PC-3 prostate = test system: PC-3 prostate
SK-MEL-5 melanoma = test system: SK-MEL-5 melanoma
UACC-62 melanoma = test system: UACC-62 melanoma
LOX IMVI melanoma = test system: LOX IMVI melanoma
SK-MEL-28 melanoma = test system: SK-MEL-28 melanoma

Row | SMILES | growth (DU-145 prostate) | growth (K-562 leukemia) | growth (MALME-3M melanoma) | growth (MDA-MB-231 breast) | growth (RXF 393 renal) | growth (SF-268 CNS) [%] | growth (SF-295 CNS) | growth (SF-539 CNS) | growth (UACC-257 melanoma) | growth (M14 melanoma) [%] | growth (HCT-15 colon) | growth (HT29 colon) | growth (SNB-75 CNS) | growth (SNB-19 CNS) [%] | growth (U251 CNS) | growth (PC-3 prostate) | growth (SK-MEL-5 melanoma) | growth (UACC-62 melanoma) [%] | growth (LOX IMVI melanoma) | growth (SK-MEL-28 melanoma) [%]
1 | Nc1ccc(S(=O)(=O)Nc2ccsc2-c2nc(-c3ccccc3)no2)cc1 | 76.5% | 13.5% | 70.5% | 61.8% | 83.3% | 67.2 | 69.8% | 75.6% | 67.2% | 32.1 | 34.1% | 11.8% | 54.8% | 69.3 | 41.7% | 53.1% | 65.9% | 50.7 | 68% | 71.2
2 | Cc1[nH]c(-c2nc3ccccc3[nH]2)c(C)c1C(=O)N1CCc2sccc2C1 | 102% | 82.9% | 85.9% | 85.9% | 101% | 97.3 | 100% | 87.5% | 96.9% | 94.6 | 90% | 96% | 78.6% | 89.4 | 97.9% | 87.3% | 88.8% | 87.8 | 93.3% | 94.5
3 | O=C1NC(=S)S/C1=C\N1N=C(c2ccc(Cl)cc2)CC1c1ccc(F)cc1 (stereo not drawn) | 98.5% | 59.8% | 83.7% | 80.9% | 73.8% | 85.9 | 92.4% | 89.5% | 107% | 87.7 | 78.5% | 85.5% | 76.1% | 81.7 | 68.7% | 81.6% | 77.8% | 73.6 | 80.6% | 103
4 | C[C@@H](C[C@H](CCOCc1cccnc1)c1ccccc1)c1cc2ccccc2o1 | 98.7% | 81.5% | 95.5% | 98.1% | 92.8% | 89.3 | 97.6% | 98.8% | 94% | 92.8 | 91.1% | 78.1% | 85.6% | 94.2 | 93.6% | 75.6% | 98.4% | 81.2 | 95.8% | 102
5 | N#Cc1c(-c2ccc(C(F)(F)F)cc2)cc(N2CC(O)C2)n2c1nc1ccccc12 | 71.4% | 110% | -3.85% (active) | 39.2% | 21.5% | 32.7 | 28.1% | 36.2% | 51.9% | 80.6 | 85.7% | 74% | -18.5% (active) | 24.8 | 40.2% | 39.6% | 67.5% | 33.9 | 53.2% | 59.7
6 | CC[C@@H](C[C@H](CCO)c1ccccc1)c1cc2ccccc2o1 | 97.9% | 77.7% | 103% | 98% | 96.9% | 91.2 | 99.5% | 104% | 96.9% | 91.9 | 95.3% | 82.7% | 79.9% | 97.4 | 90.9% | 78.8% | 106% | 88.4 | 101% | 102
7 | COc1ccccc1NC(=O)Nc1ccc(-c2nc3ccccc3o2)cc1 | 101% | 83.4% | 95.3% | 98.5% | 108% | 104 | 96.8% | 96.7% | 101% | 102 | 96.9% | 132% | 109% | 94.8 | 93.6% | 95.6% | 92.6% | 98.7 | 97.9% | 111
8 | COc1ccc(-c2cncnc2N)cc1OC | 114% | 103% | 111% | 112% | 112% | 103 | 97.5% | 107% | 111% | 103 | 103% | 111% | 88.3% | 108 | 97.7% | 90.6% | 106% | 112 | 98.6% | 106
9 | Cn1cc(Nc2nccc(-c3ccc(N4CCCC4)c(C#N)c3)n2)cn1 | 55.7% | 9.73% (active) | 54.4% | 63.9% | 43.9% | 45.9 | 71.3% | 43.8% | 69.6% | 17.2 | 21.3% | 20.3% | 24.5% | 62.3 | 35.8% | 43% | 38.8% | 28.8 | 32.6% | 64
10 | CN1CCN(c2ccc(Nc3ncc(Cl)c(NC[C@@H]4CCCO4)n3)cc2)CC1 | 23% | 27.2% | 27.4% | 17.8% | -31.7% (active) | 24.6 | 31.3% | -6.55% (active) | 44.7% | 21.7 | 24.3% | 16% | 6.49% (active) | 53.9 | 32.5% | 30.7% | 31% | 38.5 | 8.91% (active) | 50.9
11 | O=C1Nc2ccccc2/C1=N/N=C/c1ccc(OC2OC(CO)C(O)C(O)C2O)cc1 (stereo not drawn) | 114% | 98.3% | 101% | 105% | 114% | 102 | 110% | 97.5% | 106% | 108 | 105% | 103% | 96.8% | 100 | 106% | 105% | 103% | 101 | 101% | 108
12 | COc1ccc(C2CC(c3cnccn3)=NN2)cc1OC (stereo not drawn) | 104% | 60.9% | 95.4% | 106% | 100% | 103 | 104% | 111% | 106% | 89.5 | 107% | 84.9% | 118% | 103 | 96.7% | 92% | 100% | 103 | 104% | 121
13 | CC1(C)CC(=O)c2c(ccc(C(=O)C[C@H](N)CO)c2N)O1 | 38% | 37.1% | 48.6% | 54.6% | 44.1% | 34.2 | 42.9% | 23.7% | 49.1% | – | 4.43% (active) | 2.53% (active) | 75.9% | 34.7 | 14.8% | 45.3% | 47.2% | 11 | -61.7% (active) | –
14 | CC(C)(O)c1cccc(F)c1 | 107% | 105% | 101% | 89.5% | 107% | 106 | 106% | 88% | 108% | 95.6 | 99.2% | 108% | 92.3% | – | 106% | 99.9% | 103% | 88.7 | 97.7% | 101
15 | CC[C@]1(O)C[C@H]2CN(CCc3c([nH]c4ccccc34)[C@@](C(=O)OC)(c3cc4c(cc3OC)N(C=O)[C@H]3[C@@](O)(C(=O)OC)[C@H](OC(C)=O)[C@]5(CC)C=CCN6CC[C@]43[C@@H]65)C2)C1 | -42.5% (active) | -0.624% (active) | 45.4% | -27.1% (active) | -36% (active) | 23.9 | 13.6% | -28.7% (active) | 5.68% (active) | – | 10.9% | -3.03% (active) | 15.7% | 10.1 | 24.2% | 18.3% | -73.5% (active) | 23.9 | 28.8% | –
16 | COc1cc2c(cc1OC)-c1ccc3cc4c(cc3c1N(CCN1CCCC1)C2)OCO4 | 11.5% | -3.86% (active) | 51.4% | -38.6% (active) | -3.76% (active) | 20.1 | 4.42% (active) | 4.16% (active) | 44.2% | 17.4 | 40.6% | -51.2% (active) | -3.1% (active) | – | -55.7% (active) | 2.3% (active) | 26.4% | 36.1 | -79% (active) | 77.2
17 | CCOC(=O)c1c2c(c(C)n1C)-c1nn(Cc3ccc(OC)cc3)cc1CC2 | 106% | 69.1% | 161% | 98.2% | 113% | 103 | 100% | 111% | 113% | – | 83.9% | 79.1% | 103% | 95.2 | 96.4% | 66.3% | 69.6% | 68.9 | 84.5% | 119
